# Values without a mark were called inactive. The rule behind the calls is not given here.
# Target: Pantothenate synthetase (Mycobacterium tuberculosis (strain ATCC 25618 / H37Rv)) (UniProt P9WIL5)
# Test: Recombinant Mtb pantothenate synthetase (PanC) inhibitors, coupled enzyme, confirmatory (AID 375);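 note: 0% = full reaction with vehicle and 100% = no enzyme background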
# Conditions: coupled enzyme assay; at 10 µM, active compounds read high
# Pantothenate synthetase (Mycobacterium tuberculosis (strain ATCC 25618 / H37Rv)), sequence (P9WIL5 whole entry, looked up): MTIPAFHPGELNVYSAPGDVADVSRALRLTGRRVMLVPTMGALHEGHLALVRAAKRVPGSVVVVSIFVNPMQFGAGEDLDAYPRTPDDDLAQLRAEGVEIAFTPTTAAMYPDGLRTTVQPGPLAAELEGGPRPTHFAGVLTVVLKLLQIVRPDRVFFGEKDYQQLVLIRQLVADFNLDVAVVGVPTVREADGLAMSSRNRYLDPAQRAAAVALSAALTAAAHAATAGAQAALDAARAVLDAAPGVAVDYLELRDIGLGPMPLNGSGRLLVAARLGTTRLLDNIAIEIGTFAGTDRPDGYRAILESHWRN
row,SMILES,inhibition [%]
1,O=C(c1ccco1)N1CCN(c2nc(C(F)(F)F)nc3c2nnn3Cc2ccccc2)CC1,0
2,COc1cc(S(=O)(=O)NC2CCCCC2)ccc1Cl,1
3,CC1CCCCN1CCNS(=O)(=O)c1ccc2c(c1)oc(=O)n2C (stereo not given),0
4,O=c1[nH]c(CN2CCN(Cc3ccccc3)CC2)nc2sc3c(c12)CCC3,0
5,Cc1cccc(OCCCc2c(C)n[nH]c2C)c1,0
6,COC(=O)c1ccc(CSc2nnc(-c3ccncc3)o2)o1,0
7,N#CCc1ccc(NC(=O)Nc2cccc(Cl)c2)cc1,0
8,c1coc(-c2nnc(-c3cccs3)o2)c1,16
9,CC(C)Cc1ccc(C(C)C(=O)O)cc1 (stereo not given),0
10,Cc1ccc(C2=N/C(=C/N3CCOCC3)C(=O)O2)cc1,1
11,Cc1ccc2c(c1)CCCN2C(=O)c1ccc2c(c1)OCO2,0
12,CCn1cc(C(=O)NCCN(C)CCc2ccccc2)c(=O)c2cc(S(=O)(=O)N(C)C)ccc21,4
13,COc1ccc(CCn2c(N)c(C#N)c3nc4ccccc4nc32)cc1OC,0
14,Cc1nnc(N2C(=O)C(O)=C(C(=O)c3ccco3)C2c2ccc(F)cc2)s1 (stereo not given),0
15,COCCn1c(CN2CCN(c3cccc(Cl)c3)CC2)nc2c1c(=O)n(C)c(=O)n2C,0
16,Cc1ccc2oc(-c3ccccc3C(=O)O)cc(=O)c2c1,13
17,Cc1cc(C)c2c(N)c(C(=O)N3CCN(c4ncccn4)CC3)sc2n1,3
18,COC(=O)C1=C(C)Nc2nnnn2C1c1ccc(Cl)cc1Cl (stereo not given),0
19,CCCN(Cc1cc2cc(C)ccc2[nH]c1=O)C(=O)c1cccc(OC)c1,0
20,Cc1nnc(NCc2n[nH]c(=O)c3ccccc23)c2ccccc12,13

row,SMILES,inhibition [%]
1,Cc1cc(C)nc(-n2nc(C)cc2NC(=O)c2ccc(Br)o2)n1,0
2,COc1cc(OC)c(OC)cc1CN(C)CCc1ccccn1,3
3,COC(=O)c1sc(S(=O)(=O)NCc2cccs2)c(C(=O)OC)c1C,0
4,CCc1cc2c(CN3CCN(CCO)CC3)cc(=O)oc2cc1O,0
5,O=C(O)c1ccc2c(c1)N(Cc1ccccc1F)C(=O)c1ccccc1S2=O (stereo not given),0
6,CC1CCN(S(=O)(=O)c2ccc3[nH]c(=O)cc(C(=O)O)c3c2)CC1,0
7,Cc1ccc(N(CC(=O)NCC2CCCO2)S(C)(=O)=O)cc1Cl (stereo not given),0
8,Nc1c(C(=O)NCCc2ccccc2)nnn1Cc1ccccc1,0
9,CN1CC=C2C(C#N)=C(N)C(C#N)(C#N)C(c3cccc(Cl)c3Cl)C2C1 (stereo not given),0
10,Cc1nnc(SCc2nnc(-c3ccccc3Br)o2)n1-c1ccccc1,0
11,O=c1c2nnn(Cc3ccc(Cl)cc3)c2ncn1Cc1ccc(F)cc1,0
12,COc1ccc2c(=O)c3c(=O)n(Cc4ccco4)c(-c4cc(OC)c(OC)c(OC)c4)nc3oc2c1,5
13,Cc1cc2c(cc1C)C(=O)NC(C)(C)C2,0
14,COc1ccc(N(CC(=O)N2c3ccccc3CC2C)S(=O)(=O)c2c(C)noc2C)cc1 (stereo not given),7
15,Cc1cccc2cc(COC(=O)C(C)(C)C)c(=O)[nH]c12,0
16,CCCCNc1cc(C(=O)O)cc(S(N)(=O)=O)c1Oc1ccccc1,3
17,COc1ccc(-c2nc3c(c(=O)n(C)c(=O)n3C)n2CC2CC(c3ccccc3)=NO2)cc1OC (stereo not given),1
18,O=C(NC1CCCCC1)C1CC(O)CN1C(=O)OCc1ccccc1 (stereo not given),0
19,COc1cccc(C(=O)Nc2cccc(C(=O)N3CCOCC3)c2)c1,2
20,CCOC(=O)C1C(=O)NC(SCC(=O)Nc2nccs2)=C(C#N)C1c1ccccc1OCC (stereo not given),0
